Screens (PubChem)
Many of the other results were omitted from the sample, so hits are more common in it than they were.
FECH block: inhibitors of human ferrochelatase, primary screen, biochemical, purified FECH, Ni-mesoporphyrin absorbance; Ferrochelatase, mitochondrial (Homo sapiens), P22830; Ni-mesoporphyrin absorbance 550 nm; calls only at 10 µM (by protocol); actives 3.3% (n = 20,000); AID 1671448, 2021;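 active = enzyme reaction rate more than 3 SD below the solvent-only control wells on the same plate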;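 also: lower slope than DMSO wells means FECH inhibition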
Target sequence (P22830 whole entry, looked up): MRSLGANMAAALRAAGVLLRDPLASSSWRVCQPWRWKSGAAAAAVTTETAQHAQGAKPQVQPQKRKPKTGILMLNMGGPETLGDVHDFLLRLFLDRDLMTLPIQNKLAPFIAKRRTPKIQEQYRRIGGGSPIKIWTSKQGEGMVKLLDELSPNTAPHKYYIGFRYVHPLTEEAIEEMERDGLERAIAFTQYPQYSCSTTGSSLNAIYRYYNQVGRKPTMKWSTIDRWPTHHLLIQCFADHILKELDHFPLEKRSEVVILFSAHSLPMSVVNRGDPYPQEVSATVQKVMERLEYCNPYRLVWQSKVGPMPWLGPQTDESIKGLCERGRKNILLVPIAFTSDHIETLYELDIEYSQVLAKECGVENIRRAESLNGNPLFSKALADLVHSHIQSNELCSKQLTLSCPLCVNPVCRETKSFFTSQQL
Each line names hits and unclear results; the compound was inactive in the other large screens.

COCCNC(=O)C1(C)Cn2c(cc3ccsc32)C(=O)N1Cc1cccc(F)c1 (stereo not drawn)	none
O=C(CN1CCCN(Cc2ccccc2)S1(=O)=O)Nc1ccc(F)cc1	none
Cc1cc(C(=O)N(C)C(C)c2ccncn2)c2cccc(C)c2n1 (stereo not drawn)	none
Cc1cccc(NC(=O)CSCc2nc(-c3ccccc3)no2)c1C	none
Cc1ccc(C2=CC(c3ccccc3Cl)n3nc(NC(=O)c4cccc(C)c4)nc3N2)cc1 (stereo not drawn)	none
COc1ccc(OC)c(CNC(=O)[C@@H]2C[C@H](NC(=O)c3ccco3)CN2C)c1	none
CCOC(=O)c1c(NC(=O)c2ccco2)sc2c1CCN(C(C)C)C2	none
Cc1ccc(C2=CC(c3ccccc3Cl)n3nc(NC(=O)c4cccnc4)nc3N2)cc1 (stereo not drawn)	FECH block active
COc1cc(NC(=O)Nc2ccc(Sc3c(C)c(C)nc4ncnn34)cc2)cc(OC)c1	none
Cc1cc(C)n(CCC(=O)N(C)CCc2noc(C(C)C)n2)c(=O)n1	FECH block active
CC(C)(C)c1ccc(-c2nc3nc(CN4CCN(c5ccc(F)cc5)CC4)cc(=O)n3[nH]2)cc1	none
COc1cccc(NCc2nc3nc(C)c(Cc4ccc(Cl)cc4)c(=O)n3[nH]2)c1	FECH block active
CCOCCCNc1nc(Nc2ccc(OCC)cc2)c2cnn(-c3ccccc3)c2n1	none
CC(=O)N1c2ccc(S(=O)(=O)N3CCOCC3)cc2CC1C(=O)NCCN1CCCC1 (stereo not drawn)	FECH block active
COc1ccc(C(=O)Nc2cc(C)nn2-c2ncnc3c2cnn3-c2ccc(F)cc2)c(OC)c1	none
CC(=O)Nc1ccc(NC(=O)CN2C(=O)CN(C)C(=O)c3ccccc32)cc1	none
Cc1cccc(C(=O)Nc2nc3n(n2)C(c2ccccc2Cl)C=C(c2ccccc2)N3)c1 (stereo not drawn)	none
Cc1nc(N2C[C@H](O)[C@@H](N3CCCC3)C2)c2cnn(C)c2n1	none
CC(C)C1CN(c2ccc(C(=O)N3CCOCC3)cn2)CCCN1CC1CC1 (stereo not drawn)	none
Fc1cccc(F)c1CCC1CCCN(Cc2cscn2)C1 (stereo not drawn)	none
CC1c2cccn2CCN1C(=O)CNS(=O)(=O)c1cccs1 (stereo not drawn)	none
Cc1cccc(C2CCCN(Cc3cn[nH]c3C(=O)O)C2)c1 (stereo not drawn)	none
CCC(C)(C)c1nnc(NC(=O)NCc2ccco2)s1	none
Cc1cc(C)n2nc(CN(c3cccc(Cl)c3)S(=O)(=O)c3ccccc3)nc2n1	none
CC(C)Cn1c(CNS(=O)(=O)c2ccc(Cl)cc2)nc2cccnc21	none
CCN1CCN(Cc2cc(=O)n3[nH]c(-c4ccc(C(C)(C)C)cc4)nc3n2)CC1	none
CCc1ccc(Cn2c(CNS(=O)(=O)c3ccc(C)cc3)nc3cccnc32)cc1	none
CCC(=O)Nc1nc2n(n1)C(c1ccccc1)C=C(c1ccc(Cl)cc1)N2 (stereo not drawn)	none
CSc1nc(NCCC2=CCCCC2)c(C#N)c(-c2ccccc2)n1	FECH block active
COCCNC(=O)C1(C)Cn2c(cc3ccsc32)C(=O)N1Cc1ccccc1OC (stereo not drawn)	none
COc1cccc(NC(=O)Nc2c(C)nc3nc(C)[nH]n3c2=O)c1	none
Cc1ccc(NC(=O)CN2CCCN(Cc3ccccc3)S2(=O)=O)cc1	none
CN1CCC(N(C)Cc2cn[nH]c2-c2ccc(F)cc2)C1 (stereo not drawn)	none
COc1cccc(NCc2nc3nc4c(c(=O)n3[nH]2)CCC4)c1	FECH block active
O=C(c1ccc2ncsc2c1)N(C/C=C/c1ccccc1)CCO	none
O=C(CN1CCCN(Cc2ccccc2Cl)S1(=O)=O)Nc1cc(F)ccc1F	none
Cc1ccc(C(C)NC(=O)CN2CCS(=O)(=O)CC2)cc1 (stereo not drawn)	none
CC(C)Cc1noc(C(C)NC(=O)c2cc3sccc3[nH]2)n1 (stereo not drawn)	none
Cc1cc(NC(=O)c2nc3ccccc3n(C)c2=O)n(C)n1	none
Cc1ccc(C)c(CN2CCCN(CC(=O)NC3CCCC3)S2(=O)=O)c1	none
Cc1ccc(CNS(=O)(=O)c2ccc(N3C(=O)CCS3(=O)=O)cc2)cc1	none
CCc1cnc(N2CCc3nnc(CNC(C)=O)n3CC2)nc1	none
COc1cccc(C(=O)Nc2cc(C)nn2-c2ncnc3c2cnn3-c2cccc(Cl)c2)c1	none
Cc1nc2nc(C)c(NC(=O)Nc3cccc(C(F)(F)F)c3)c(=O)n2[nH]1	none
Cc1cc(Nc2ccc(OC(=O)c3ccncc3)cc2)n2nc(-c3cccnc3)nc2n1	none
NC(=O)c1cccc(CC2CCN(C(=O)c3ccc4c(c3)OCO4)C2)c1 (stereo not drawn)	none
COc1ccc(NCc2cc(=O)n3[nH]c(-c4ccc(C(C)(C)C)cc4)nc3n2)c(OC)c1	none
COCc1nc2cccnc2n1C1CCN(S(=O)(=O)c2ccc(Br)cc2)CC1	none
Cc1cc(C)cc(Oc2cc(SCC(=O)Nc3ccccc3C)ncn2)c1	FECH block active
